Results taken from PubChem BioAssay AID624483 (NMMLSC, 2012).
The campaign covered roughly 360,000 compounds. About 11,000 (3.1%) were called active. Another 2% or so got no clear call; they are omitted. Shown is part of a subset that was picked to be rich in actives. Unmarked numbers belong to inactive results. Cut-off read from the data, not from the text of the source: active = fluorescence intensity above about 16000; inconclusive = no clear call, values can overlap the other calls; inactive = below that.

Assay: counter-screen for toxin protease inhibitors: compound fluorescence, primary screen, artefact control for toxin protease inhibitor project, biochemical, multiplex microsphere, HTS (AID 624483)
Details: compound autofluorescence counterscreen, microsphere flow cytometry; active compounds read high
For COc1ccc(N2CCN(CCNC(=O)Nc3cc(Cl)ccc3Cl)CC2)cc1, the fluorescence intensity was 3500. For CC1(C(=O)Nc2cccnc2)Cc2c(-c3ccccc3)ccnc2O1 (configuration not stated), the fluorescence intensity was 2820. In the case of c1ccc2c(CSCc3nc4ccccc4[nH]3)cccc2c1, the fluorescence intensity is reported as 21700 (active). In the case of CC1(C(=O)NS(=O)(=O)c2cccc(OC(F)F)c2)CCN1C(=O)C1CC1 (configuration not stated), the fluorescence intensity is reported as 3660. In the case of Nc1nc(CSc2nnnn2-c2ccccc2)nc(Nc2ccccc2)n1, the fluorescence intensity is reported as 4030. In the case of Cc1cc(C(F)(F)F)nc(SCC(=O)Nc2nccs2)n1, the fluorescence intensity is reported as 4960. For O=S1(=O)CC(N2CCSCC2)CN1Cc1cn(Cc2cccc(Cl)c2)nn1 (configuration not stated), the fluorescence intensity was 5080. For O=C(COC(=O)c1ccccc1NC(=O)c1ccco1)Nc1ccc2c(c1)OC(F)(F)O2, the fluorescence intensity was 21800 (active). Work on CN(C)C1CN(Cc2cn(Cc3ccccc3)nn2)S(=O)(=O)C1 (configuration not stated) yielded a fluorescence intensity of 4320. Molecule CCOC(=O)N1CCC(NC(=O)CCc2ccccc2)CC1 has a fluorescence intensity of 3630. In the case of COc1ccc(NC(C)=O)cc1NC(=O)CN1CCN(C2c3ccccc3-c3ccccc32)CC1, the fluorescence intensity is reported as 4260. In the case of O=C(Nc1ccccc1C(=O)O)c1ccc(N2C(=O)C3CC=CCC3C2=O)cc1 (configuration not stated), the fluorescence intensity is reported as 4170. CCCCc1nc(SCC(=O)Nc2nnc(C(C)C)s2)n[nH]1 gave a fluorescence intensity of 5330. For COc1cc(C2C(C#N)=C(N)Oc3n[nH]c(-c4ccccn4)c32)cc(OC)c1OC (configuration not stated), the fluorescence intensity was 22700 (active). For CC(=O)NC1CCN(CC(=O)Nc2nccs2)CC1, the fluorescence intensity was 3460. CCOC(=O)C1=C(CNC2CCCCC2)NC(=O)NC1c1cc(C)ccc1C (configuration not stated) showed a fluorescence intensity of 4280. CC(Oc1ccccc1F)C(=O)NN (configuration not stated) gave a fluorescence intensity of 2470. CCOC(=O)C1CCN(c2ncnc3c2c(-c2ccccc2)cn3-c2ccc(C)cc2)CC1 showed a fluorescence intensity of 3930. With Cc1ccccc1C1=NC(C(F)(F)F)(C(F)(F)F)c2c(n(-c3ccc(F)cc3)c(=O)[nH]c2=O)N1 the fluorescence intensity was 10500. With CCCOc1ccc(-c2nc(N)n[nH]2)cc1 the fluorescence intensity was 16700 (active). For c1cc(-c2ccc3[nH]ccc3c2)n2ccnc2c1, the fluorescence intensity was 3500. With Brc1ccc(-c2nnc(-c3ccccc3)o2)o1 the fluorescence intensity was 24200 (active). In the case of CN(C(=O)COC(=O)CCCc1c[nH]c2ccccc12)c1c(N)n(Cc2ccccc2)c(=O)[nH]c1=O, the fluorescence intensity is reported as 3770. With Nc1ccc(SCCN2C(=O)c3ccccc3C2=O)cc1 the fluorescence intensity was 19900 (active). With CC(=O)Nc1ccccc1C(=O)OCC(=O)c1cccc2ccccc12 the fluorescence intensity was 4440. Cc1ccc(-c2nc3c(Cl)cc(C(F)(F)F)cn3c2Cc2cccc(Cl)c2)cc1 showed a fluorescence intensity of 5350. With O=c1c2ccccc2nc(CBr)n1-c1ccc(Cl)cc1 the fluorescence intensity was 3850.
